# Measured values published in ChEMBL document CHEMBL3988442, “University of Dundee, Small-Polar-MMV Screening Library” (2021).
# About 1,000 (1.4%) of roughly 69,000 compounds showed an effect of 50% or more. Many of the other results were omitted from the sample, so strong results are more common in it than they were.
# Test system: Leishmania donovani
# Test: Leishmania intramacrophage assay
# Assay type: functional, organism-based
# Parameters: scale not given: in the data most compounds retested in dose-response had high values
compound,measurement,setting,value
Cc1oncc1C(=O)N1CCC(O)(CN2CCOCC2)C(C)(C)C1 (stereo not given),Percent Effect,"30.3 µM, […]",22.16%
COc1cccc(CN(C)Cc2nc3c(cnn3C)c(=O)[nH]2)c1OC,Percent Effect,"30.3 µM, […]",-6.431%
COc1cc(NC2CCN(C3CCS(=O)(=O)CC3)CC2)ncn1,Percent Effect,"30.3 µM, […]",36.7%
Cc1nc2[nH]cnc(Nc3cnn(C)c3)c-2n1,Percent Effect,"30.3 µM, […]",10.52%
Cc1nc2[nH]cnc(Nc3cc(C)n(C)n3)c-2n1,Percent Effect,"30.3 µM, […]",75.58%
Cc1nc2[nH]cnc(Nc3ccn(C)n3)c-2n1,Percent Effect,"30.3 µM, […]",-6.289%
CCSCCC(=O)Nc1ncn(CC(=O)NCc2ccccc2)n1,Percent Effect,"30 µM, 30.03 µM",19.14%
O=C(c1c2c(N3CCOCC3)ncnc2n2ccccc12)N1CCCC1,Percent Effect,"30.3 µM, […]",16.59%
CN(C)CCN1CCOCC2(CCCN(C(=O)c3ccoc3)C2)C1.O=C(O)C(F)(F)F.O=C(O)C(F)(F)F (stereo not given),Percent Effect,"30.3 µM, […]",9.003%
Cc1cc2cc(CNC3CCN(CC4CCOC4)CC3)oc2cc1C (stereo not given),Percent Effect,"30.3 µM, […]",70.06%
Cc1cc2cc(CNC3CCN(S(C)(=O)=O)CC3)oc2cc1C,Percent Effect,"30.3 µM, […]",23.07%
Cc1cc2cc(CNC3CCN(CC(=O)N(C)C)CC3)oc2cc1C,Percent Effect,"30.3 µM, […]",25.29%
Cc1oc(-c2nc(C#N)c(NC3CC3)o2)cc1S(=O)(=O)N1CCCC1,Percent Effect,"30.3 µM, […]",1.943%
CNc1oc(-c2ccc(S(=O)(=O)N(C)C)o2)nc1C#N,Percent Effect,"30.3 µM, […]",-4.203%
CN(C)S(=O)(=O)c1ccc(-c2nc(C#N)c(NC(C)(C)C)o2)o1.Cl,Percent Effect,"30.3 µM, […]",70.96%
CN(C)S(=O)(=O)c1ccc(-c2nc(C#N)c(NC3CCCCC3)o2)o1,Percent Effect,"30.3 µM, […]",54.54%
CN(C)S(=O)(=O)c1ccc(-c2nc(C#N)c(NC3CC3)o2)o1,Percent Effect,"30.3 µM, […]",20.5%
CC(C)Nc1oc(-c2ccc(S(=O)(=O)N(C)C)o2)nc1C#N,Percent Effect,"30.3 µM, […]",16.53%
Cc1ccc(N2C[C@H](C(=O)N3CCOCC3)[C@@H]3CCO[C@@H]3C2)nn1,Percent Effect,"30.3 µM, […]",10.85%
O=C(O)C(F)(F)F.c1csc(CN2CCn3c(Cn4cncn4)cnc3C2)n1,Percent Effect,"30 µM, 30.03 µM",0.7173%
CC(C)(C)c1noc(CCCC(=O)N2CCCC(c3ccn[nH]3)C2)n1 (stereo not given),Percent Effect,"30.3 µM, […]",-44.28%
COc1cc(S(=O)(=O)N2CCCc3ccccc32)cc(C(=O)O)c1OC,Percent Effect,"30 µM, 30.03 µM",1.897%
Cc1c(C(=O)NCc2ccnc(OCC(F)(F)F)c2)cnn1C,Percent Effect,30 µM,34.3%
O=C(c1ccccn1)N1CCc2c(nc(N3CCCC3)[nH]c2=O)C1,Percent Effect,"30 µM, 30.03 µM",-2.348%
Cc1cnn(-c2cccc(N3CCCC3)n2)c1,Percent Effect,"30.3 µM, […]",88.75%
Cc1cnn(-c2cccc(N3CCN(c4cc(C)nc(C)n4)CC3)n2)c1,Percent Effect,"30.3 µM, […]",-8.114%
Cc1cnn(-c2cccc(N3CCCCC3)n2)c1,Percent Effect,"30.3 µM, […]",-15%
c1c(CN2CCOCC2)nc2n1CCN(CC1CC1)C2,Percent Effect,"30.3 µM, […]",2.759%
CCc1csc(C2CCCN(C(=O)c3ccco3)C2)n1 (stereo not given),Percent Effect,30 µM,-22.84%
Cc1cccc(NS(=O)(=O)c2cc(C(=O)O)oc2C)c1,Percent Effect,"30.3 µM, […]",8.685%
CC(C)(C)NC(=O)c1ccn(COc2ccccc2Cl)n1,Percent Effect,"30.3 µM, […]",62.54%
CC(C)(C)NC(=O)c1ccn(COc2c(Cl)cccc2Cl)n1,Percent Effect,"30.3 µM, […]",6.361%
COC(=O)c1ccn(COc2ccccc2Cl)n1,Percent Effect,"30.3 µM, […]",-5.219%
c1nc(N2CCOC(Cn3cncn3)C2)c2cc[nH]c2n1 (stereo not given),Percent Effect,30 µM,24.06%
COCCN1CCCC(c2ncc(C(=O)N(C)C)c(C)n2)C1 (stereo not given),Percent Effect,"30.3 µM, […]",-9.482%
COCCC(=O)N1CCC2(COCc3c(C)nc(NCC4CC4)nc32)C1 (stereo not given),Percent Effect,"30 µM, 30.03 µM",4.108%
Cc1nc(NCC2CC2)nc2c1COCC21CCN(C(=O)C(C)(C)C)C1 (stereo not given),Percent Effect,"30.3 µM, […]",-5.86%
Cc1nc(NCC2CC2)nc2c1COCC21CCN(C(=O)NC(C)C)C1 (stereo not given),Percent Effect,"30.3 µM, […]",52.42%
Cn1ccnc1CN1CCC2(CC1)COC2.O=C(O)C(F)(F)F,Percent Effect,"30.3 µM, […]",21.73%
O=C(CN1CCC(c2ccccc2)CC1)NCc1cc2n(n1)CCNC2,Percent Effect,"30.3 µM, […]",55.19%
O=C(CN1CC(c2ccccc2)CC1=O)NCc1cc2n(n1)CCNC2 (stereo not given),Percent Effect,"30.3 µM, […]",29.23%
c1ccc(C2CCCN(Cc3cc4n(n3)CCNC4)CC2)cc1 (stereo not given),Percent Effect,"30.3 µM, […]",58.47%
O=C(CN1CCOc2ccccc2C1)NCc1cc2n(n1)CCNC2,Percent Effect,"30.3 µM, […]",5.311%
CC(=O)N1CC[C@H]2OCC[C@@]2(C(=O)NCCc2ccccn2)C1.O=C(O)C(F)(F)F,Percent Effect,"30.3 µM, […]",-0.5887%
CNc1snc(C)c1C(=O)N1CCCC(n2cccn2)C1 (stereo not given),Percent Effect,30 µM,20.79%
N#Cc1ccccc1N1CCCN(C(=O)CCc2ccco2)CC1,Percent Effect,"30.3 µM, […]",17.14%
CN(C(=O)C1(C#N)CCCCC1)c1nccs1,Percent Effect,"30.3 µM, […]",12.59%
Cn1nc(Cn2ccnc2)c2c1CN(C(=O)c1ccoc1)C2.O=C(O)C(F)(F)F,Percent Effect,"30.3 µM, […]",54.37%
Cn1nc(Cn2ccnc2)c2c1CN(Cc1ccoc1)C2.O=C(O)C(F)(F)F.O=C(O)C(F)(F)F,Percent Effect,"30.3 µM, […]",2.195%
Cc1ccoc1C(=O)N1Cc2c(Cn3ccnc3)nn(C)c2C1.O=C(O)C(F)(F)F,Percent Effect,"30.3 µM, […]",12.09%
COCc1nc2n(n1)CCCC2Nc1nc(C)ns1 (stereo not given),Percent Effect,"30.3 µM, […]",-12.79%
O=C(CC1CCC2(CC1)CCN(Cc1nccs1)CC2)N1CC=CC1,Percent Effect,"30.3 µM, […]",-13.52%
Cc1ccc(CNc2ccccc2SCCC(N)=O)s1,Percent Effect,"30.3 µM, […]",58.74%
CC(C)(C)c1ncc(CNc2ccccc2SCCC(N)=O)s1,Percent Effect,"30.3 µM, […]",-11.51%
NC(=O)C(NCc1ccc(Cl)s1)c1ccccc1 (stereo not given),Percent Effect,"30.3 µM, […]",22.99%
CC(C)(C)c1nc(CNc2ccccc2SCCC(N)=O)cs1,Percent Effect,"30.3 µM, […]",-34.53%
NC(=O)C(NC(=O)CCc1ccc(Cl)s1)c1ccccc1 (stereo not given),Percent Effect,"30.3 µM, […]",20.24%
NC(=O)CCSc1ccccc1NCc1ccc(Cl)s1,Percent Effect,"30.3 µM, […]",57.16%
Cc1nn(C)c(C)c1CN(C)C(=O)c1cccc(CCC(C)(C)O)c1,Percent Effect,"30.3 µM, […]",45.36%
O=C(O)C(F)(F)F.O=C(c1ccc[nH]1)N1CCCn2c(CNC3CCC3)nnc2C1,Percent Effect,"30.3 µM, […]",19.78%
Cc1ccccc1-c1cncc(C2CCN(C3CCOCC3)CC2)n1,Percent Effect,"30.3 µM, […]",-12.97%
C1CCC(c2nc3c(c(N4CCN5CCCC5C4)n2)CCNCC3)C1 (stereo not given),Percent Effect,"30.3 µM, […]",52.04%
NCC1CCN(c2nc(C3CCCC3)nc3c2CCNCC3)C1 (stereo not given),Percent Effect,"30.3 µM, […]",-3.279%
C1CCC(c2nc3c(c(N4CC(N5CCOCC5)C4)n2)CCNCC3)C1,Percent Effect,"30.3 µM, […]",33.91%
CCc1cn[nH]c1C1CCN(c2cc(C)c3cccc(OC)c3n2)CC1,Percent Effect,"30.3 µM, […]",13.27%
Cn1cnc(-c2nc(C(=O)NCCN3CCCC3)c3ccccn23)c1,Percent Effect,"30.3 µM, […]",50.91%
Cn1cnc(-c2nc(C(=O)NCCN3CCOCC3)c3ccccn23)c1,Percent Effect,"30.3 µM, […]",40.37%
COCCNC(=O)c1nc(-c2cn(C)cn2)n2ccccc12,Percent Effect,"30.3 µM, […]",36.99%
COCCN1CCN(Cc2nccs2)[C@H]2CS(=O)(=O)C[C@H]21,Percent Effect,"30.3 µM, […]",-6.4%
O=C(NCCC(=O)N1CCCC1)c1nn(-c2ccccc2F)cc1O,Percent Effect,"30 µM, 30.03 µM",-0.1897%
Cc1ncsc1CCC(=O)N1CCn2cccc2C1c1cccnc1 (stereo not given),Percent Effect,"30.3 µM, […]",18.51%
CN(Cc1cnc(C(C)(C)C)nc1)Cc1nc2ccc(F)cc2[nH]1,Percent Effect,"30.3 µM, […]",52.7%
Cc1ccc(CN(C)Cc2nc3ccc(F)cc3[nH]2)cn1,Percent Effect,"30.3 µM, […]",12.06%
CNS(=O)(=O)c1ccc(CN(C)Cc2nc3ccc(F)cc3[nH]2)cc1,Percent Effect,"30.3 µM, […]",-17.23%
Cc1c(C(=O)NCC2CCS(=O)(=O)C2)cnn1-c1ccccc1 (stereo not given),Percent Effect,"30.3 µM, […]",-5.688%
CN(C)C(=O)c1cccnc1-c1ccc2c(c1)OCO2,Percent Effect,"30.3 µM, […]",11.7%
Cc1ccc2c(c1)cc(CN1CC[C@](C)(O)[C@H](C)C1)n2C,Percent Effect,"30.3 µM, […]",50.4%
C[C@@H]1CN(Cc2cc3ccccc3n2C)CC[C@]1(C)O,Percent Effect,"30.3 µM, […]",19.22%
C[C@@H]1CN(Cc2cc3ccccc3n2C)CC[C@@]1(O)C1CC1,Percent Effect,"30.3 µM, […]",34.38%
CC(C(=O)N1CCN(CCOc2ccccc2)CC1)n1cncn1 (stereo not given),Percent Effect,"30.3 µM, […]",10.7%
CCOCC1CN(S(=O)(=O)C2CC2)Cc2cnn(C)c21 (stereo not given),Percent Effect,"30.3 µM, […]",-42.59%
CN(CC(=O)N1CCCC1)C(=O)c1ccccc1Nc1ccccc1,Percent Effect,"30.3 µM, […]",-2.979%
CCc1cnc(N)nc1N[C@@H](C)c1ncccc1C,Percent Effect,"30.3 µM, […]",22.19%
CCc1cnc(N)nc1NC(C)c1ccc(C)c(C)c1 (stereo not given),Percent Effect,"30.3 µM, […]",88.85%
CCc1cnc(N)nc1NC(C)c1cnn(C)c1 (stereo not given),Percent Effect,"30.3 µM, […]",1.659%
CC(C)OC[C@H]1CCC[C@]12CN(S(=O)(=O)c1cn(C)cn1)CCO2,Percent Effect,"30.3 µM, […]",9.701%
NC(c1ccc(F)cc1)c1cccs1 (stereo not given),Percent Effect,"30.3 µM, […]",6.777%
CN(C)CCO[C@@H]1CC[C@H]2[C@H]1OCCN2C(=O)c1ccccc1F,Percent Effect,"30.3 µM, […]",24.56%
CC(C)(C)c1nccc(C2(c3ccccc3Cl)CCNCC2)n1,Percent Effect,"30.3 µM, […]",98.02%
CCC1C(=O)NCCN1c1ccnc(C(C)(C)C)n1 (stereo not given),Percent Effect,"30.3 µM, […]",-23.65%
Clc1ccccc1C1(c2ccnc(-c3ncccn3)n2)CCNCC1,Percent Effect,"30 µM, 30.03 µM",15.9%
Clc1ccccc1C1(c2ccnc(-c3ccncc3)n2)CCNCC1,Percent Effect,"30 µM, 30.03 µM",69.77%
O=c1[nH]cccc1-c1nccc(C2(c3ccccc3Cl)CCNCC2)n1,Percent Effect,"30.3 µM, […]",3.768%
CC(C)c1nccc(C2(c3ccccc3Cl)CCNCC2)n1,Percent Effect,"30.3 µM, […]",86.79%
CC(C)c1nccc(CN2CCCC(O)(CN3CCCC3)C2)n1 (stereo not given),Percent Effect,"30.3 µM, […]",-4.495%
CC(C)c1nccc(CN2CCC(O)(CN3CCCCC3)C2)n1 (stereo not given),Percent Effect,"30.3 µM, […]",18.94%
CC(C)CSCCN1CCN(S(C)(=O)=O)CC1,Percent Effect,"30.3 µM, […]",-11.46%
O=C(c1ccccc1)N1C[C@@H]2CC[C@H](C1)N(C(=O)CN1CCOCC1)C2,Percent Effect,"30.3 µM, […]",12.92%
CCNc1c(C#N)c(=O)n(C)c(=O)n1C,Percent Effect,"30.3 µM, […]",22.41%
OC1CCN(c2ccnc(NCCN3CCc4ccccc4C3)n2)C1 (stereo not given),Percent Effect,"30.3 µM, […]",47%
OC1CCN(c2ccnc(NCCc3ccccc3Cl)n2)CC1,Percent Effect,"30.3 µM, […]",-1.281%
OC1CCN(c2ccnc(NCCc3ccccc3Cl)n2)C1 (stereo not given),Percent Effect,"30.3 µM, […]",64.18%
Cc1cc(=O)c(C(=O)Nc2cccc(CCN3CCCC3)c2)c[nH]1,Percent Effect,"30.3 µM, […]",12.01%
Cn1cc(C(=O)Nc2cccc(CCN3CCCC3)c2)ccc1=O,Percent Effect,"30.3 µM, […]",25.83%
Cc1ccc(F)c(C(=O)Nc2cccc(CCN3CCCC3)c2)c1,Percent Effect,"30.3 µM, […]",51.62%
